Consider twelve molecules from PubChem BioAssay.

In test [1] the test system is PRMT1 (protein arginine N-methyltransferase 1). The experiment in a line: PRMT1 binders on small-molecule microarrays, primary screen, biochemical, small-molecule microarray, 635 nm fluorescence (AID 1088).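 Further: binding of Prmt1 protein to compounds spotted on small-molecule microarray slides.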 To be noted: small-molecule microarray binding, higher = more signal.
A short description of test [2]: yeast growth modulation, basal conditions, primary screen, YJM789 clinical isolate, OD600, 24 h (AID 1089).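 Further: growth of clinical yeast isolate S. cerevisiae YJM 789 seeded 1000 cells per well; test concentration not given here.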 To be noted: S. cerevisiae YJM789 growth, higher = more signal, called active from +8 up or from −8 down.
The nature of test [3]: fission yeast growth modulation, primary screen, strain 972, OD600, 24 h, no modulator (AID 1090).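 Further: basal condition with compound alone and no growth modifier present; test concentration not given here.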 To be noted: S. pombe 972 growth, higher = more signal, called active from +8 up or from −8 down.
A short description of test [4]: S. cerevisiae growth modulation with rapamycin, primary screen, strain BY4716, OD600, 96 h (AID 1091). Further: test concentration not given here. The note with it: higher = more signal, called active from +8 up or from −8 down.
The target in test [5] is Torsin-1A-interacting protein 2 (Homo sapiens) (UniProt Q8NFQ8). Put plainly: LULL1 binders on small-molecule microarray, primary screen, cell lysate, human LULL1 lysate, 635/667 nm fluorescence (AID 1092).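 Further: probe is lysate of COS7 cells overexpressing human LULL1; score merges per-feature 667 nm fluorescence with signal-to-noise.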 To be noted: hLULL1 lysate binding, 635 nm fluorescence, higher = more signal.
Sequence of Torsin-1A-interacting protein 2 (Homo sapiens) (Q8NFQ8 whole entry, looked up): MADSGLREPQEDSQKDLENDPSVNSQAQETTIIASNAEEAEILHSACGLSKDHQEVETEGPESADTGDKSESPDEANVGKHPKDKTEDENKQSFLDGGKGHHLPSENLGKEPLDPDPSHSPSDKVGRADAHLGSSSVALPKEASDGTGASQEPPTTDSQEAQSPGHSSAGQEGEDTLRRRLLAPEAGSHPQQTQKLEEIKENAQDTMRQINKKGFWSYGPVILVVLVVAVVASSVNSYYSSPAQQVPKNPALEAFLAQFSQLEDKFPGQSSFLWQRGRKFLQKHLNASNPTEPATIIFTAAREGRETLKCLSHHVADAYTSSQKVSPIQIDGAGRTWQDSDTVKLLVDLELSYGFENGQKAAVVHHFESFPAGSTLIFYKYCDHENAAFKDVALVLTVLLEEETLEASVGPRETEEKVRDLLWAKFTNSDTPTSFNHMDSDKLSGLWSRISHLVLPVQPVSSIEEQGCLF
The nature of test [6]: E. coli growth modulation, two-sided OD650, primary screen, E. coli filamentation project, strain DRC41, 24 h (AID 1093).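 Further: MC1000 strain lacking acrAB efflux and sulA so SOS filamentation is blocked; test concentration not given here.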 To be noted: OD650, 24 h, higher = more signal, called active from +8 up or from −8 down.
Test [7] in a line: small-molecule microarray binders of probe aLefty2, primary screen, biochemical, biotinylated probe, 635/667 nm fluorescence (AID 1094).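 Further: score merges spot fluorescence near 667 nm with spot signal-to-noise ratio.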 The note with it: higher = more signal.
Test [8] relates to Noggin (protein binding on small-molecule microarray). Put plainly: Noggin binders on small-molecule microarray, primary screen, biochemical, 635/667 nm fluorescence (AID 1095).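 Further: score merges 667 nm feature fluorescence with signal to noise over triplicate slides.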 To be noted: 635 nm fluorescence, higher = more signal.
The target in test [9] is Neurogenic locus notch homolog protein 3 (Homo sapiens) (UniProt Q9UM47). The experiment in a line: NOTCH3 binders on small-molecule microarray, primary screen, biochemical, 635/667 nm fluorescence (AID 1096). The note with it: NOTCH3 binding, 635 nm fluorescence, higher = more signal.
Sequence of Neurogenic locus notch homolog protein 3 (Homo sapiens) (Q9UM47 whole entry, looked up): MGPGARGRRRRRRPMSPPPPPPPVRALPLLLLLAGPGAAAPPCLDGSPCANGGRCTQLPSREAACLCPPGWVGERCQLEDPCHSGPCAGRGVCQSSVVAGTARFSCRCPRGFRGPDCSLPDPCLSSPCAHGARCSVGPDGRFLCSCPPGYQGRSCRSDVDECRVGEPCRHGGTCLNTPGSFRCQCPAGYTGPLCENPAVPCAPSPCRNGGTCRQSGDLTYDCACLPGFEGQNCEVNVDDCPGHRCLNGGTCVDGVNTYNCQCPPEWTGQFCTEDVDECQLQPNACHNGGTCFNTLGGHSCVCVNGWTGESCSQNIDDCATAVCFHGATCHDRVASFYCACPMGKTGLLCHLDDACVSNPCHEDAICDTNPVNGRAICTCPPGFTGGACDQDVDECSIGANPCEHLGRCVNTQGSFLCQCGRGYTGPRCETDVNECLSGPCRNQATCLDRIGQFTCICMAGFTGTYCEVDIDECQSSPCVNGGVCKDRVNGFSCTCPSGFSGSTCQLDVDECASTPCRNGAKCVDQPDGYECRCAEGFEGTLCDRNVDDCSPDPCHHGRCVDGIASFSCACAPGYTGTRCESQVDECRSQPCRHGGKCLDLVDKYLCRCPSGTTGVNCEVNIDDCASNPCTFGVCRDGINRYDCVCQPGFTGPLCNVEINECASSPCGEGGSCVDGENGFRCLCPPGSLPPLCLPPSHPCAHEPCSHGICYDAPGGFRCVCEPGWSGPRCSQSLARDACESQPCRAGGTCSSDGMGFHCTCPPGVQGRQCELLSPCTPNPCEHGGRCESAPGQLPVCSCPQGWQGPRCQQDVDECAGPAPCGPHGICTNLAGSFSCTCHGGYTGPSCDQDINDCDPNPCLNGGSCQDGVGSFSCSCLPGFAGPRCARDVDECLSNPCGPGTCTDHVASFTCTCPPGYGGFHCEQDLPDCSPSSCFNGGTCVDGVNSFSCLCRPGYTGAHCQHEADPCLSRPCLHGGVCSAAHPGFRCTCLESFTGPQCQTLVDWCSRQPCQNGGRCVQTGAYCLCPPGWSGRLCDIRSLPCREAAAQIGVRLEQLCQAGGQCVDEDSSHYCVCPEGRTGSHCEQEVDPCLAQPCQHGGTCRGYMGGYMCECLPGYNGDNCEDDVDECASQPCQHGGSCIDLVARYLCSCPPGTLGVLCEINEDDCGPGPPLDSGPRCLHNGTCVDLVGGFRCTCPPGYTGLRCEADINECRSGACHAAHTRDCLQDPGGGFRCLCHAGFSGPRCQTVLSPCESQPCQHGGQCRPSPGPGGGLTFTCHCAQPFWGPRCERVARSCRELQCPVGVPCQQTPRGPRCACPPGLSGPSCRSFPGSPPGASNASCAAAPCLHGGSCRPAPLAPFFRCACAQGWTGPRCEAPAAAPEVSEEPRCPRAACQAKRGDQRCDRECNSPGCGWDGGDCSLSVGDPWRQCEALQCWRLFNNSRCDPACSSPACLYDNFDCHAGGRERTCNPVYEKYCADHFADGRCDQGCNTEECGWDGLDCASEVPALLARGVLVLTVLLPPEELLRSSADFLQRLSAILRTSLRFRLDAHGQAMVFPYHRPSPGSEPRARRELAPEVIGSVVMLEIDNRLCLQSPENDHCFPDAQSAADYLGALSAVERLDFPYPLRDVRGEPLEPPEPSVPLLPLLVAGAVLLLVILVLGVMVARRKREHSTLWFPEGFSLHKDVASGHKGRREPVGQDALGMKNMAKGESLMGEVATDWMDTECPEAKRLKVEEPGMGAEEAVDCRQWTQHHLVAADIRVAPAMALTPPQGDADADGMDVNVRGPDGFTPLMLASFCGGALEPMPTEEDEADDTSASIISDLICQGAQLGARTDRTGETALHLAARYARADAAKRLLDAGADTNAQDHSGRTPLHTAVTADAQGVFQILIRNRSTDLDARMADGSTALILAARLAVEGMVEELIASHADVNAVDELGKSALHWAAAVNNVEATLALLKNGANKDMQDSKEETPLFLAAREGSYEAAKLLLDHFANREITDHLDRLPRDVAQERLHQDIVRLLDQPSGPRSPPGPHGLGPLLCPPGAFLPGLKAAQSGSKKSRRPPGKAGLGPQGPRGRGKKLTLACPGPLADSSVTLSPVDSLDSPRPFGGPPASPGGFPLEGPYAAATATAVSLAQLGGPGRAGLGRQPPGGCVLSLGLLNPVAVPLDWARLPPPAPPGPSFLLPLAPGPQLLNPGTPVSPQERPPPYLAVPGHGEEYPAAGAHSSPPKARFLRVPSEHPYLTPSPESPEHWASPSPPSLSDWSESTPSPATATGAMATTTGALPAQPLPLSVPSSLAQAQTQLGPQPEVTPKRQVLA
Test [10] in a line: small-molecule microarray binders of probe aEGFR, primary screen, biochemical, biotinylated probe, 635/667 nm fluorescence (AID 1097).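 Further: probe is a biotinylated anti-EGFR antibody binding compounds printed on slides; score combines fluorescence near 667 nm and signal to noise of each spot.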 The note with it: higher = more signal.

The source made the active and inactive calls.

As to `C[N+](C)(C)CCCCNC(=O)[C@H]1C[C@H]2C(=O)N[C@@H](Cc3ccccc3)C(=O)N2[C@H]1c1ccc(O)cc1`, the composite z-score is 0.684 in [1]; -0.114 in test [5]; -0.108 in [7]; 1.69 in [8]; 0.471 in test [9]; -0.112 in test [10]. Also, the z-score in [2] is 1.1 (inactive); in test [3], -0.0797 (inactive); in test [4] it was -1.15 (inactive); in test [6], 0.282 (inactive).
Turning to `C=CCOC(=O)[C@H]1[C@@H]2C(=O)O[C@@H](c3ccccc3)[C@@H](c3ccccc3)N2[C@@H](c2ccc(OCCOC(=O)[C@@H]3C[C@@H]4C(=O)N[C@@H](CCCCN(C)C)C(=O)N4[C@@H]3c3ccc(O)cc3)cc2)[C@]12C(=O)Nc1ccc(I)cc12`, the composite z-score in [1] was 1.46; in test [5] it was 2.77; in [7], -0.0823; in test [8] it was 1.51; in [9], 1.05; in test [10], 0.0752. Besides, the z-score in test [2] was 1.36 (inactive); in test [3], -1.09 (inactive); in test [4], 1.52 (inactive); in test [6], -1.34 (inactive).
With `CCCCc1cn(C[C@H](Cc2ccccc2)NC(=O)N[C@H](CO)CCc2oc(C(C)=O)c(C(=O)OC)c2C(=O)OC)nn1`, the composite z-score in [1] stood at 1.54; in test [5], 1.7; in test [7] it was 0.165; in test [8] it was 1.14; in test [9], 1.1; in [10], 0.114. In addition, the z-score was -0.425 (inactive) in test [2], -0.0326 (inactive) in test [3], -0.173 (inactive) in [4] and 0.0003 (inactive) in [6].
In the case of `CCOC1=C2C(CN(S(=O)(=O)c3ccc(C)cc3)C2c2ccc(C)cc2)C2C(=O)N(c3ccccc3)C(=O)C2C1` (stereo not given), the composite z-score in test [1] was 0.952; in test [5], 1.96; in test [7] it was -0.0515; in [8] it was 0.257; in [9] it was 0.875; in [10], 0.0414. In addition, the z-score in test [2] is 0.218 (inactive); in [3], 1.86 (inactive); in [4] it was 0.852 (inactive); in test [6] it was 0.0696 (inactive).
On to `CN(C)CCCNC(=O)[C@@]1(c2ccc([N+](=O)[O-])cc2)CC(=O)N(C2CCCCC2)[C@@H]1c1ccc(CO)cc1`, for which the composite z-score is 1.54 in test [1]; 1.09 in [5]; -0.0259 in [7]; 0.0069 in test [8]; 0.444 in [9]; -0.0978 in test [10]. Also, the z-score in [2] is 1.78 (inactive); in test [3] it was -8.13 (active); in test [4] it was -1.97 (inactive); in test [6] it was 0.59 (inactive).
With `Cc1ccc(C(C)CC(O)C2C=CC3C(=O)N(C)C(=O)C3N2NC(=O)OC(C)(C)C)o1` (stereo not given), the composite z-score was determined as 1.42 in test [1]; 3 in [5]; 0.0682 in test [7]; 0.68 in test [8]; 1.06 in test [9]; 0.0681 in [10]. The z-score is 0.309 (inactive) in test [2], -0.63 (inactive) in test [3], 0.101 (inactive) in test [4] and -0.615 (inactive) in test [6].
For `COc1cc(CO)cc(I)c1O[C@H]1C=C(C(=O)NCCO)C[C@@H](N(CCN2CCOCC2)C(=O)C2CCOC2)[C@@H]1O` (stereo not given in full), the composite z-score in [1] was 0.815; in [5] it was -0.367; in test [7], -0.0636; in test [8], 0.407; in test [9], 0.51; in test [10] it was -0.099. In addition, the z-score in test [2] was -0.263 (inactive); in test [3], -0.62 (inactive); in test [4] it was -0.679 (inactive); in test [6], 2.36 (inactive).
Turning to `COC(=O)[C@@]1(Cc2ccc(OC)cc2)[C@H]2c3cc(C(=O)N(C)C)n(Cc4cccc5ccccc45)c3C[C@H]2CN1C(=O)c1ccccc1`, the composite z-score was found to be 0.219 in test [1]; 2.78 in test [5]; 1.07 in test [7]; 0.841 in test [8]; 0.481 in [9]; 0.92 in test [10]. Further, the z-score in test [2] is -0.386 (inactive); in test [3], 0.514 (inactive); in test [4], 1.46 (inactive); in [6] it was -0.223 (inactive).
Consider `[N-]=[N+]=NCc1ccccc1[C@@H]1OC(c2ccc(OCCCO)cc2)=N[C@]1(CCS(=O)(=O)c1ccccc1)C(=O)NCc1ccccc1`, for which the composite z-score in test [1] was determined as 1.55; in test [5], 3.25; in test [7], 0.468; in test [8], 1.81; in test [9], 1.09; in test [10], 0.198. The z-score was 0.182 (inactive) in [2], 1.18 (inactive) in [3], 3.49 (inactive) in test [4] and -0.382 (inactive) in test [6].
As to `COc1ccc(C(=O)Nc2ccc(CN3C(=O)[C@@]4(O[C@@H](CC(=O)N5CCC[C@H]5CO)[C@H]([Si](C)(C)c5ccc(OC)cc5)[C@H]4C)c4ccccc43)cc2)cc1`, the composite z-score is 1.55 in test [1]; 2.07 in test [5]; -0.0134 in [7]; 1.05 in [8]; 1.09 in test [9]; 0.131 in [10]. The z-score in test [2] is -0.466 (inactive); in test [3], -0.838 (inactive); in test [4], -0.436 (inactive); in test [6], 0.632 (inactive).
For `CN1C(=O)C2C=CC(C(O)C3CCCCC3)N(Nc3ccc([N+](=O)[O-])cc3[N+](=O)[O-])C2C1=O` (stereo not given), the composite z-score in test [1] is 1.52; in test [5], 3.24; in test [7], 0.191; in [8], 0.219; in test [9] it was 1.03; in [10], 0.0624. Moreover, the z-score in test [2] is 0.492 (inactive); in test [3], 1.19 (inactive); in test [4], 0.68 (inactive); in test [6], -0.632 (inactive).
With `CCOC(=O)[C@H]1C/C=C/C[C@H](C(=O)OCC)C(=O)O[C@H]2[C@@H](OC)O[C@H](CO)[C@@H](OC(=O)Nc3cccc(F)c3)[C@@H]2OC1=O`, the composite z-score in test [1] is 1.11; in [5] it was 2.94; in [7], -0.162; in test [8], 0.719; in [9], 1.02; in test [10], -0.2. Besides, the z-score in test [2] was 1.52 (inactive); in test [3], 0.268 (inactive); in test [4] it was 22.2 (active); in test [6] it was -0.168 (inactive).
